# Assay results: PubChem BioAssay AID1159580 (chemical genetic matrix, 2015)
# Several values for one entry are separate records, joined by “and”; a condition that tells them apart may be missing. Equal entries are not always repeated. In all, about 5,500 compounds went through this assay and about 2,000 (36%) were called active. Inconclusive results (about 18%) are left out. Rule as the data show it: active = normalized growth mostly below about 0.91 (no sharp cut-off); inconclusive = no clear call, values can overlap the other calls; inactive = mostly above about 0.92. Some of the results follow.
# Assay: chemical genetic growth profiling, strain panel (AID 1159580);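 also: tested at 20 µM; growth read once vehicle control cultures reached saturation at 30 °C; 1 = growth at the plate median or of vehicle wells; lower values mean less growth of the strain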
# Conditions: S. cerevisiae deletion strains, growth OD
structure (smiles),measurement,setting,value
CCCCCCCCNC(C)C(O)c1ccc(SC(C)C)cc1 (stereo not drawn),normalized growth,"locus YAL021C, strain ccr4, stronger effect = lower value",0.0594 (active)
same,normalized growth,"locus YAL026C, strain drs2, stronger effect = lower value",0.0595 (active)
same,normalized growth,"locus YAL030W, strain snc1, stronger effect = lower value",0.0546 (active)
same,normalized growth,"locus YBL061C, strain skt5, stronger effect = lower value",0.0571 (active)
same,normalized growth,"locus YBR009C, strain hhf1, stronger effect = lower value",0.0563 (active)
same,normalized growth,"locus YBR021W, strain FUR4, stronger effect = lower value",0.0834 (active)
same,normalized growth,"locus YBR023C, strain chs3, stronger effect = lower value",0.0584 (active)
same,normalized growth,"locus YBR171W, strain sec66, stronger effect = lower value",0.0741 (active)
same,normalized growth,"locus YBR229C, strain ROT2, stronger effect = lower value",0.0441 (active)
same,normalized growth,"locus YBR231C, strain swc5, stronger effect = lower value",0.0585 (active)
same,normalized growth,"locus YBR279W, strain paf1, stronger effect = lower value",0.0682 (active)
same,normalized growth,"locus YCL011C, strain gbp2, stronger effect = lower value",0.055 (active)
same,normalized growth,"locus YCL016C, strain dcc1, stronger effect = lower value",0.0618 (active)
same,normalized growth,"locus YCL029C, strain bik1, stronger effect = lower value",0.0564 (active)
same,normalized growth,"locus YCL069W, strain vba3, stronger effect = lower value",0.0585 (active)
same,normalized growth,"locus YCR088W, strain abp1, stronger effect = lower value",0.0581 (active)
same,normalized growth,"locus YDL005C, strain med2, stronger effect = lower value",0.0745 (active)
same,normalized growth,"locus YDL035C, strain GPR1, stronger effect = lower value",0.0475 (active)
same,normalized growth,"locus YDL040C, strain nat1, stronger effect = lower value",0.0579 (active)
same,normalized growth,"locus YDL074C, strain BRE1, stronger effect = lower value",0.0735 (active)
same,normalized growth,"locus YDL101C, strain DUN1, stronger effect = lower value",0.0522 (active)
same,normalized growth,"locus YDL134C, strain PPH21, stronger effect = lower value",0.047 (active)
same,normalized growth,"locus YDL185W, strain tfp1, stronger effect = lower value",0.262 (active)
same,normalized growth,"locus YDL192W, strain arf1, stronger effect = lower value",0.0576 (active)
same,normalized growth,"locus YDR001C, strain nth1, stronger effect = lower value",0.06 (active)
same,normalized growth,"locus YDR069C, strain doa4, stronger effect = lower value",0.0584 (active)
same,normalized growth,"locus YDR101C, strain arx1, stronger effect = lower value",0.0541 (active)
same,normalized growth,"locus YDR137W, strain rgp1, stronger effect = lower value",0.0948 (active)
same,normalized growth,"locus YDR150W, strain NUM1, stronger effect = lower value",0.0542 (active)
same,normalized growth,"locus YDR159W, strain sac3, stronger effect = lower value",0.0734 (active)
same,normalized growth,"locus YDR162C, strain NBP2, stronger effect = lower value",0.0459 (active)
same,normalized growth,"locus YDR195W, strain ref2",0.0984 (active)
same,normalized growth,"locus YDR297W, strain sur2, stronger effect = lower value",0.0553 (active)
same,normalized growth,"locus YDR318W, strain mcm21, stronger effect = lower value",0.0585 (active)
same,normalized growth,"locus YDR334W, strain swr1, stronger effect = lower value",0.0597 (active)
same,normalized growth,"locus YDR335W, strain msn5, stronger effect = lower value",0.0583 (active)
same,normalized growth,"locus YDR388W, stronger effect = lower value",0.054 (active)
same,normalized growth,"locus YDR392W, strain spt3, stronger effect = lower value",0.0655 (active)
same,normalized growth,"locus YDR502C, strain sam2, stronger effect = lower value",0.056 (active)
same,normalized growth,"locus YEL003W, strain gim4, stronger effect = lower value",0.0594 (active)
same,normalized growth,"locus YEL037C, strain rad23, stronger effect = lower value",0.0554 (active)
same,normalized growth,"locus YEL061C, strain CIN8 (second series), stronger effect = lower value",0.0597 (active)
same,normalized growth,"locus YEL061C, strain CIN8, stronger effect = lower value",0.0482 (active)
same,normalized growth,"locus YER015W, strain faa2, stronger effect = lower value",0.0595 (active)
same,normalized growth,"locus YER016W, strain bim1, stronger effect = lower value",0.0591 (active)
same,normalized growth,"locus YER110C, stronger effect = lower value",0.0696 (active)
same,normalized growth,"locus YER111C, strain swi4, stronger effect = lower value",0.0814 (active)
same,normalized growth,"locus YER155C, strain BEM2 (second series), stronger effect = lower value",0.0808 (active)
same,normalized growth,"locus YER155C, strain BEM2, stronger effect = lower value",0.0577 (active)
same,normalized growth,"locus YER167W, strain BCK2, stronger effect = lower value",0.0469 (active)
same,normalized growth,"locus YFR010W, strain ubp6, stronger effect = lower value",0.0616 (active)
same,normalized growth,"locus YGL078C, strain dbp3, stronger effect = lower value",0.902 (active)
same,normalized growth,"locus YGL086W, strain mad1, stronger effect = lower value",0.0521 (active)
same,normalized growth,"locus YGL167C, strain pmr1, stronger effect = lower value",0.077 (active)
same,normalized growth,"locus YGL173C, strain kem1, stronger effect = lower value",0.0661 (active)
same,normalized growth,"locus YGL227W, strain vid30, stronger effect = lower value",0.06 (active)
same,normalized growth,"locus YGL240W, strain doc1, stronger effect = lower value",0.0665 (active)
same,normalized growth,"locus YGL248W, strain PDE1, stronger effect = lower value",0.0436 (active)
same,normalized growth,"locus YGL253W, strain hxk2, stronger effect = lower value",0.0517 (active)
same,normalized growth,"locus YGR135W, strain pre9, stronger effect = lower value",0.0567 (active)
same,normalized growth,"locus YGR252W, strain gcn5, stronger effect = lower value",0.109 (active)
same,normalized growth,"locus YHR013C, strain ard1, stronger effect = lower value",0.0967 (active)
same,normalized growth,"locus YHR027C, strain rpn1, stronger effect = lower value",0.0609 (active)
same,normalized growth,"locus YHR030C, strain SLT2, stronger effect = lower value",0.0483 (active) and 0.892 (inactive)
same,normalized growth,"locus YHR079C, strain IRE1 (second series), stronger effect = lower value",0.0545 (active)
same,normalized growth,"locus YHR079C, strain IRE1, stronger effect = lower value",0.911 (inactive)
same,normalized growth,"locus YHR094C, strain hxt1, stronger effect = lower value",0.0553 (active)
same,normalized growth,"locus YHR129C, strain ARP1, stronger effect = lower value",0.0538 (active)
same,normalized growth,"locus YHR142W, strain chs7, stronger effect = lower value",0.0639 (active)
same,normalized growth,"locus YHR200W, strain rpn10, stronger effect = lower value",0.0572 (active)
same,normalized growth,"locus YIL066C, strain RNR3, stronger effect = lower value",0.0459 (active)
same,normalized growth,"locus YIL073C, strain SPO22, stronger effect = lower value",0.102 (active)
same,normalized growth,"locus YIL125W, strain kgd1, stronger effect = lower value",1 (inactive)
same,normalized growth,"locus YIR030C, strain dcg1, stronger effect = lower value",0.0568 (active)
same,normalized growth,"locus YJL092W, strain hpr5, stronger effect = lower value",0.0567 (active)
same,normalized growth,"locus YJL095W, strain BCK1 (second series), stronger effect = lower value",0.0551 (active)
same,normalized growth,"locus YJL095W, strain BCK1, stronger effect = lower value",0.0554 (active) and 0.787 (active)
same,normalized growth,"locus YJL115W, strain asf1, stronger effect = lower value",0.069 (active)
same,normalized growth,"locus YJL129C, strain trk1, stronger effect = lower value",0.0791 (active)
same,normalized growth,"locus YJL134W, strain LCB3, stronger effect = lower value",0.0468 (active)
same,normalized growth,"locus YJL154C, strain vps35, stronger effect = lower value",0.0585 (active)
same,normalized growth,"locus YJL164C, strain tpk1, stronger effect = lower value",0.0551 (active)
same,normalized growth,"locus YJL166W, strain qcr8, stronger effect = lower value",0.0569 (active)
same,normalized growth,"locus YJL168C, strain set2, stronger effect = lower value",0.0547 (active)
same,normalized growth,"locus YJL187C, strain SWE1 (second series), stronger effect = lower value",0.0448 (active)
same,normalized growth,"locus YJR043C, strain POL32, stronger effect = lower value",0.0599 (active)
same,normalized growth,"locus YJR066W, strain TOR1, stronger effect = lower value",0.885 (inactive)
same,normalized growth,"locus YJR075W, strain HOC1, stronger effect = lower value",0.0593 (active)
